Test results reported in article PMC7862700, “An all-to-all approach to the identification of sequence-specific readers for epigenetic DNA modifications on cytosine”.

Tests used:
Assay in all cases: DAPPL (digital affinity profiling via proximity ligation, sequencing); 10 mM Tris-HCl pH 7.5, 50 mM NaCl, 1 mM DTT, 4% glycerol, room temperature, 30 min; GST-TFs on glutathione beads, 16-mer random dsDNA library, 0.1% formaldehyde crosslink after washing; high values mean tight binding
Settings in all cases: protein: recombinant; tags: N-terminal GST; dsDNA, one strand shown
FLI1 = target: T1, FLI1 (Homo sapiens, UniProt Q01543 1-452)
T1 sequence: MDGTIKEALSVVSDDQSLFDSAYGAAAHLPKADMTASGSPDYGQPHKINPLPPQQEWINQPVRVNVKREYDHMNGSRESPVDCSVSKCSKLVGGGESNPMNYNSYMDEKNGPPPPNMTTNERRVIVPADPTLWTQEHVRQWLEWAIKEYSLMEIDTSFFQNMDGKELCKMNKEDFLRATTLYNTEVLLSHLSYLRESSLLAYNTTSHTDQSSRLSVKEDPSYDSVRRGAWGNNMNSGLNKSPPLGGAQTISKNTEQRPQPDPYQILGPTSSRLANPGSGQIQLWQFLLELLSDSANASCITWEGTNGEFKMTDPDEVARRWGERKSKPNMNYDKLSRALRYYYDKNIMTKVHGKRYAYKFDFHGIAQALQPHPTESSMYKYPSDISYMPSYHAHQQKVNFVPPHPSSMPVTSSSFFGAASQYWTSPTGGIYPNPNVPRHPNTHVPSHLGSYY
Outline: (§1)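 GST fusions of human transcription factors were expressed in yeast and captured with glutathione beads. Once given DNA barcodes and pooled alongside a tag-only sample, they were incubated for 30 min at room temperature with 200 nmole of a random double-stranded 16-mer DNA library in Tris/NaCl/DTT/glycerol buffer, then washed, crosslinked (0.1% formaldehyde), proximity-ligated, PCR-amplified and sequenced on an Illumina NextSeq500. The binding signal of each hexamer is its read frequency for a factor divided by its frequency for the tag-only sample.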

ELK1 = target: T2, ELK1 (Homo sapiens, UniProt P19419 1-428)
T2 sequence: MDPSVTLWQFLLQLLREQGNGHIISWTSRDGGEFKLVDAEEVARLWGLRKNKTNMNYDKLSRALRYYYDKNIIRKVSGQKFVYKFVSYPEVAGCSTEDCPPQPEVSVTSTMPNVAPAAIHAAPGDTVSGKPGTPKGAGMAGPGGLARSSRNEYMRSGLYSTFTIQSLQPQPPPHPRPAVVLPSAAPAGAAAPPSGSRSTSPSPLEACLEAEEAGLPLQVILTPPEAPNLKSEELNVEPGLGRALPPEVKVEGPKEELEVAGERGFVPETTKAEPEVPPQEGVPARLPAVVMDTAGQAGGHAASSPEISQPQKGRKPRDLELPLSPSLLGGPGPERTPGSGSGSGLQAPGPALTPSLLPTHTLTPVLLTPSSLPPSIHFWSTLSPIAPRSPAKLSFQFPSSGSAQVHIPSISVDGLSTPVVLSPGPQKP
Outline: as §1

GABPA = target: T3, GABPA (Homo sapiens, UniProt Q06546 1-454)
T3 sequence: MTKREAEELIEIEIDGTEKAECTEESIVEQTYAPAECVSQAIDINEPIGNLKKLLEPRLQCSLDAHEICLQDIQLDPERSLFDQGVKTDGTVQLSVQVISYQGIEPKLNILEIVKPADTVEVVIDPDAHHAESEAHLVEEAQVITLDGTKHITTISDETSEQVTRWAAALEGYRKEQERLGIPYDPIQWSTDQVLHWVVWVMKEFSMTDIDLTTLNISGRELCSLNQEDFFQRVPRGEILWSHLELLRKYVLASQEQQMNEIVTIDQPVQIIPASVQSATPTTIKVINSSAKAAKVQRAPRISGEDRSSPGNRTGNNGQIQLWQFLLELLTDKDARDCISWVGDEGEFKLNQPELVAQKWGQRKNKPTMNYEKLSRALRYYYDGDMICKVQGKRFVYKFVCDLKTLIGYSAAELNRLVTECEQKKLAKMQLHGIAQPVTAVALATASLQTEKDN
Outline: as §1

ERG = target: T4, ERG (Homo sapiens, UniProt P11308 1-479)
T4 sequence: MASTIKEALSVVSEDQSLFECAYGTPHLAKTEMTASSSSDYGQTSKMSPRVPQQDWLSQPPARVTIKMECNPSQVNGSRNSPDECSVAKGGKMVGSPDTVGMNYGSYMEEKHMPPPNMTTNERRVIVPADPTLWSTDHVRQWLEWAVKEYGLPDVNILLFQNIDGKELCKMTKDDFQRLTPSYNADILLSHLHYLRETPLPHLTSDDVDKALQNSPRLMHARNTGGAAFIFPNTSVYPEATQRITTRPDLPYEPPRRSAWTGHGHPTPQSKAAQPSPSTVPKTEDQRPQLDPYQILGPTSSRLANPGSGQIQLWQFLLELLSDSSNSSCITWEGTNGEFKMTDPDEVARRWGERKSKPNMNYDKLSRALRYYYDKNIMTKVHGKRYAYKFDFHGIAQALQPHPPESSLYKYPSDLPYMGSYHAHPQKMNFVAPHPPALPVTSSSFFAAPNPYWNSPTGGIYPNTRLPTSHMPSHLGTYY
Outline: as §1

ELF1 = ELF1 (Homo sapiens, UniProt P32519 1-619)
Chain of ELF1 (P32519 whole entry): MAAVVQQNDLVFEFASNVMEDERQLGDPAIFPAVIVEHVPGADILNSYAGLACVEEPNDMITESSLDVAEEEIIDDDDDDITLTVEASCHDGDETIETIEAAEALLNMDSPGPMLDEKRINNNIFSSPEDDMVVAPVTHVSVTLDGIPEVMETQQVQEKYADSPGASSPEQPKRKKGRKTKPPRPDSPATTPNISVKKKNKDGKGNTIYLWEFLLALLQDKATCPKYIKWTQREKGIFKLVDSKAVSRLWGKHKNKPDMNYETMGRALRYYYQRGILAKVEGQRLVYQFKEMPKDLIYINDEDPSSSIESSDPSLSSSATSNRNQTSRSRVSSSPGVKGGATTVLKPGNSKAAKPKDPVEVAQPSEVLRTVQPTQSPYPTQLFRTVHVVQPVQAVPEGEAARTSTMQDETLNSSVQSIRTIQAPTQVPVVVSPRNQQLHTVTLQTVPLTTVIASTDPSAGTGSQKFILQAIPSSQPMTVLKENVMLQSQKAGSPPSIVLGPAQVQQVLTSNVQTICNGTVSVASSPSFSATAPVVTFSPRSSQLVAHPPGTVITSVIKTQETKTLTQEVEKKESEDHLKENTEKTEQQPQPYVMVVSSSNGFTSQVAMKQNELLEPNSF
Outline: as §1

EHF = target: T5, EHF (Homo sapiens, UniProt Q9NZC4 1-300)
T5 sequence: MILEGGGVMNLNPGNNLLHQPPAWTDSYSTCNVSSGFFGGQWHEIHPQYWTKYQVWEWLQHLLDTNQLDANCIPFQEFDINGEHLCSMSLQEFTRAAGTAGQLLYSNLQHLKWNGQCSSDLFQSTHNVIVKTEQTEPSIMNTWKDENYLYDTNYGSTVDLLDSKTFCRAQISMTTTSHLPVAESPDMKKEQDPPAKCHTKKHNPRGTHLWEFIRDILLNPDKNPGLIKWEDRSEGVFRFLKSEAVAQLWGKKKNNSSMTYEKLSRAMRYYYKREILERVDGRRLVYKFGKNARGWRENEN
Outline: as §1

SPI1 = SPI1 (Homo sapiens, UniProt P17947 1-270)
Outline: as §1

SPIB = SPIB (Homo sapiens, UniProt Q01892 1-262)
Chain of SPIB (Q01892 whole entry): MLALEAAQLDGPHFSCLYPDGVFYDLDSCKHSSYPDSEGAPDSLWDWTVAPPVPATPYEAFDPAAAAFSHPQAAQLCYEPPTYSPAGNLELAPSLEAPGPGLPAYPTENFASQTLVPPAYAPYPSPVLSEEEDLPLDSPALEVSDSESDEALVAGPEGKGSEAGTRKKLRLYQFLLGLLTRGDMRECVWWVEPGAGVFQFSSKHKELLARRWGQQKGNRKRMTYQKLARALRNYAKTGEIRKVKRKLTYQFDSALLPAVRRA
Outline: as §1

ELK3 = target: T6, ELK3 (Homo sapiens, UniProt P41970 1-407)
T6 sequence: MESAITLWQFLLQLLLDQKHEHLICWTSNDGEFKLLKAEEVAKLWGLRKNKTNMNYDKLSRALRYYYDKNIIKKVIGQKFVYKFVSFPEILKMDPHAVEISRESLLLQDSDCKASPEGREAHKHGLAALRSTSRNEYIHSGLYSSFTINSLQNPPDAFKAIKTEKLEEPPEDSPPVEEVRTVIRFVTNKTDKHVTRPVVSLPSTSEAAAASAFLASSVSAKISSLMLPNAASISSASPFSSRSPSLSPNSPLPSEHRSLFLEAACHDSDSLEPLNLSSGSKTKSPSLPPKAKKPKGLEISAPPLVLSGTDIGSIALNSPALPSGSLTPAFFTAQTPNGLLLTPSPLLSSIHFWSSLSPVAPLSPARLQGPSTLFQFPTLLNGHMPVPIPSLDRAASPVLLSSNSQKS
Outline: as §1

Sequence | binding signal (FLI1) | binding signal (ELK1) | binding signal (GABPA) | binding signal (ERG) | binding signal (ELF1) | binding signal (EHF) | binding signal (SPI1) | binding signal (SPIB) | binding signal (ELK3)
ATGAAA | 1.11 fold enrichment (6-mer frequency, TF over GST control) | 1.17 fold enrichment (6-mer frequency, TF over GST control) | 1.16 fold enrichment (6-mer frequency, TF over GST control) | 1.17 fold enrichment (6-mer frequency, TF over GST control) | 1.2 fold enrichment (6-mer frequency, TF over GST control) | 1.16 fold enrichment (6-mer frequency, TF over GST control) | 1.2 fold enrichment (6-mer frequency, TF over GST control) | 1.15 fold enrichment (6-mer frequency, TF over GST control) | 1.06 fold enrichment (6-mer frequency, TF over GST control)
TGAACA | 1.25 fold enrichment (6-mer frequency, TF over GST control) | 1.23 fold enrichment (6-mer frequency, TF over GST control) | 1.18 fold enrichment (6-mer frequency, TF over GST control) | 1.21 fold enrichment (6-mer frequency, TF over GST control) | 1.26 fold enrichment (6-mer frequency, TF over GST control) | 1.27 fold enrichment (6-mer frequency, TF over GST control) | 1.14 fold enrichment (6-mer frequency, TF over GST control) | 1.23 fold enrichment (6-mer frequency, TF over GST control) | 1.33 fold enrichment (6-mer frequency, TF over GST control)
TTGACA | 1.38 fold enrichment (6-mer frequency, TF over GST control) | 1.37 fold enrichment (6-mer frequency, TF over GST control) | 1.44 fold enrichment (6-mer frequency, TF over GST control) | 1.34 fold enrichment (6-mer frequency, TF over GST control) | 1.37 fold enrichment (6-mer frequency, TF over GST control) | 1.29 fold enrichment (6-mer frequency, TF over GST control) | 1.25 fold enrichment (6-mer frequency, TF over GST control) | 1.28 fold enrichment (6-mer frequency, TF over GST control) | 1.28 fold enrichment (6-mer frequency, TF over GST control)
TATAGT | 1.12 fold enrichment (6-mer frequency, TF over GST control) | 1.1 fold enrichment (6-mer frequency, TF over GST control) | 1.11 fold enrichment (6-mer frequency, TF over GST control) | 1.05 fold enrichment (6-mer frequency, TF over GST control) | 1.07 fold enrichment (6-mer frequency, TF over GST control) | 1.12 fold enrichment (6-mer frequency, TF over GST control) | 1.06 fold enrichment (6-mer frequency, TF over GST control) | 1.04 fold enrichment (6-mer frequency, TF over GST control) | 1.03 fold enrichment (6-mer frequency, TF over GST control)
TTGCTT | 1.32 fold enrichment (6-mer frequency, TF over GST control) | 1.15 fold enrichment (6-mer frequency, TF over GST control) | 1.36 fold enrichment (6-mer frequency, TF over GST control) | 1.3 fold enrichment (6-mer frequency, TF over GST control) | 1.21 fold enrichment (6-mer frequency, TF over GST control) | 1.2 fold enrichment (6-mer frequency, TF over GST control) | 1.29 fold enrichment (6-mer frequency, TF over GST control) | 1.35 fold enrichment (6-mer frequency, TF over GST control) | 1.26 fold enrichment (6-mer frequency, TF over GST control)
AATTCG | 1.29 fold enrichment (6-mer frequency, TF over GST control) | 1.26 fold enrichment (6-mer frequency, TF over GST control) | 1.24 fold enrichment (6-mer frequency, TF over GST control) | 1.3 fold enrichment (6-mer frequency, TF over GST control) | 1.29 fold enrichment (6-mer frequency, TF over GST control) | 1.23 fold enrichment (6-mer frequency, TF over GST control) | 1.13 fold enrichment (6-mer frequency, TF over GST control) | 1.38 fold enrichment (6-mer frequency, TF over GST control) | 1.29 fold enrichment (6-mer frequency, TF over GST control)
TCATAT | 1.21 fold enrichment (6-mer frequency, TF over GST control) | 1.2 fold enrichment (6-mer frequency, TF over GST control) | 1.26 fold enrichment (6-mer frequency, TF over GST control) | 1.2 fold enrichment (6-mer frequency, TF over GST control) | 1.29 fold enrichment (6-mer frequency, TF over GST control) | 1.24 fold enrichment (6-mer frequency, TF over GST control) | 1.18 fold enrichment (6-mer frequency, TF over GST control) | 1.4 fold enrichment (6-mer frequency, TF over GST control) | 1.17 fold enrichment (6-mer frequency, TF over GST control)
